PI5P4K alpha inh: PI5P4K alpha (human) kinase inhibition. P48426. PI5P4Kalpha enzyme, ADP-Glo luminescence, 60 min; stronger effect = lower value. max response, %. hit rate 1.2% among 330,000. AID 652105; active = max response of -50% or lower; inconclusive = between -30% and -50%; inactive = -30% or higher; note: value at the top dose of about 77 µM; % is set by controls: 0 for no effect and ±100 for the full control effect
Target sequence (P48426 whole entry, looked up): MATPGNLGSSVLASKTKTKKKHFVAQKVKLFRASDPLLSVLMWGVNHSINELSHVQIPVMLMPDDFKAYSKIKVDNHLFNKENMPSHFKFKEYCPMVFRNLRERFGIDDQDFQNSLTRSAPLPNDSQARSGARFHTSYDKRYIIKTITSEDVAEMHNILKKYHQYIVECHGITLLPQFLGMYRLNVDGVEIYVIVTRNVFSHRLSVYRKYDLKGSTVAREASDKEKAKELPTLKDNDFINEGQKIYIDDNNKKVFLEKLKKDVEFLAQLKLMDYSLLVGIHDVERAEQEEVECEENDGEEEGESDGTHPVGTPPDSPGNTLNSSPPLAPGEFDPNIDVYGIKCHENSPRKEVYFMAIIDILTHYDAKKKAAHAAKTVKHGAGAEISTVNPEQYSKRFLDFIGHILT
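qHTS, 1536-well: enzyme/substrate mix, compound by pin tool, 5 microM ATP final; RT 60 min; ADP-Glo reagents 1 (45 min) then 2 (30 min); luminescence.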
WRN inhibitor: inhibitors of human WRN helicase. Potency, µM (top dose mostly 114 µM), for the others: top-dose activity change, negative = inhibition, actives largely listed as inhibitors. Q14191. WRN helicase unwinding, fluorescent forked duplex, kinetic. AID 651768. hit rate 0.46% among 360,000; note: potency is the fitted concentration of half-maximal effect; % is set by controls: 0 for no effect and ±100 for the full control effect; nearly all actives have a fitted effect of over 55% in size
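Primary qHTS, 1536-well format. 20 nM WRN + compound, 15 min RT; start with 100 nM forked fluorophore/quencher duplex, 2 mM ATP (final); kinetic read ex 525/em 598 nm.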
Pol beta inh: DNA polymerase beta (human) inhibition. hit rate 1.3% among 340,000. AID 485314. Pol beta primer extension/strand displacement, fluorescence kinetic. Potency, µM (doses to about 114 µM), without a hit: at the top dose activity change, negative = inhibition, actives largely listed as inhibitors; note: potency is the fitted concentration of half-maximal effect; % is set by controls: 0 for no effect and ±100 for the full control effect
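10 nM enzyme + cpd, 15 min RT; start with substrate 50 nM final; read 0 min and after 10 min RT. Corrected, normalized data; 4-parameter Hill curve fit.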
POLK inh: blocks human DNA polymerase kappa activity. purified Pol kappa, fluorescent DNA synthesis assay, 10 min. Potency, µM (series often up to 107 µM), inactives show at the highest dose activity, negative = inhibition, usual class: inhibitors. hit rate 0.53% among 400,000. AID 588579; note: potency is the fitted concentration of half-maximal effect; % is set by controls: 0 for no effect and ±100 for the full control effect
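10 nM Pol kappa was preincubated with compounds for 15 min at room temperature. Reaction started with 50 nM (final) substrate. Fluorescence read kinetically at 0 and 10 min.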
POLI inh: inhibitors of human DNA polymerase iota; Q9UNA4; Pol iota fluorescent replication assay, 10 min; Potency, µM (highest dose often 115 µM), for inactives: top-dose activity, negative = inhibition, most hits filed as inhibitors; hit rate 1% among 390,000; note: potency is the fitted concentration of half-maximal effect
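Pol iota at 10 nM preincubated 15 min with compounds at room temperature; reaction started with fluorescent substrate, 50 nM final. Fluorescence read kinetically at 0 and 10 min; buffer-only wells as negative control.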
Pol eta inh: DNA polymerase eta (human) inhibition; recombinant Pol eta, fluorescent DNA replication assay; Potency, µM (titrated, usually from 114 µM), for the others: at the highest dose activity change, negative = inhibition, usual class: inhibitors; hit rate 1.2% among 390,000; AID 588591; note: potency is the fitted concentration of half-maximal effect; % is set by controls: 0 for no effect and ±100 for the full control effect
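Pol eta (10 nM) was preincubated with compounds for 15 min at room temperature, after which fluorescent replication substrate (50 nM final) was added to start the reaction. Fluorescence was read kinetically at 0 and 10 min.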
* hit, by the source's call; u = inconclusive; x = not tested or not shown; [ ] = dose if it differs, or a comment. Most compounds without a hit are left out; they make up all but 2.8% or so of the library. Unless noted, calls come from the whole dose curve; as a rule, active = well fitted curve in the direction sought with a large enough effect; inconclusive = small, poorly fitted or top-dose-only effect, or another doubt; inactive = no such curve, though single readings can be large; an effect the other way counts as inactive or inconclusive.

SMILES	PI5P4K alpha inh	WRN inhibitor	Pol beta inh	POLK inh	POLI inh	Pol eta inh
COC1(NC(=O)c2ccccc2)C(C)=CC(=O)C=C1C	2	0%	29%	-1%	67%	-20%
Cc1ccc(C(=O)/C=C/N(C)C)o1	-1	-3%	5%	0%	37%	-17%
CN(C)S(=O)(=O)c1cccc(NC(=O)c2cc3c(=O)n4ccccc4nc3s2)c1	-1	-30%[57.1 µM]	12%	-5%	1%	-5%
N#Cc1c(-c2ccccc2)[nH]c(=O)[nH]c1=O	-92*	-1%	0%	-15%	25%	3%
CCNC(=O)c1ccccc1SCc1ccccc1	6	1%	-4%	-6%	3%	-4%
COc1ccc(-c2noc(CN(C(=O)c3ccc(C)cc3C)C(C)C)n2)cc1	x	x	36%	-10%	-19%	-8%
COc1ccc(-c2cnc3c(c2)CCC3(C#N)C#N)cc1	1	-5%	2%	-10%	u	-20%
CCC1(C)NC(=O)N(CC(=O)Nc2sc3c(c2C(=O)OC)CCCCC3)C1=O (centres undefined)	-18	-20%[57.1 µM]	19%	-9%	10%	-7%
Cc1ccc(NC(=O)CC2Nc3cccc4cccc(c34)NC2=O)cc1 (centres undefined)	x	x	-21%	u	5µM*	-20%
Cc1ccc(C(=O)N/N=C2\CCc3ccccc32)c(C)c1	-12	8%	0.16µM*	-3%	22%	-1%
Cc1ccc(S(=O)(=O)CCC(=O)Nc2sccc2C(N)=O)cc1	u	-16%	x	u	u	28µM*
O=C(O)c1ccc2c(=O)n(-c3ccccc3)c(=S)[nH]c2c1	-12	2%	1%	7%	-2%	-8%
O=C(/C=C/c1ccccc1)c1ccc2ccccc2c1	15	-11%[11.6 µM]	x	-12%	22µM*	-17%
O=[N+]([O-])c1ccc(S(=O)(=O)Nc2ccc(-c3ccc(N4CCCC4)nn3)cc2)cc1	-23	-5%	x	0%	20%	-15%
O=C1CSC(=S)N1Nc1ccccc1	-21	u	x	-6%	32µM*	-9%
COc1ccc(/C=C2/SC(=S)NC2=O)cc1OCc1ccccc1	-75*	-19%	14%	-9%	40%	u
Cc1cc(C)cc(NC(=O)CSCc2nc3c(nnn3Cc3ccc(F)cc3)c(=O)[nH]2)c1	x	-28%[57.1 µM]	x	-39%	45µM*	u
Cc1cccc(NC(=O)Cn2c(=O)n(CCc3ccccc3)c(=O)c3sc4ccccc4c32)c1	x	x	14%	-3%	16%	-15%
Cc1ccc(S(=O)(=O)Nc2nc3n(n2)C(c2ccc(Cl)cc2)C=C(c2ccccc2)N3)cc1 (centres undefined)	x	x	-1%	4%	-7%	89µM*
CN(C)S(=O)(=O)N(CC(=O)Nc1ccc(F)c(F)c1)c1ccccc1	x	-11%	u	-20%	-27%[58.9 µM]	u
CS(=O)(=O)c1ccc2nc(NC(=O)c3ccc(=O)[nH]c3)sc2c1	-27	-17%	-21%	-17%	50µM*	50µM*
CCc1oc2ccccc2c1C(=O)c1cc(Br)c(O)c(Br)c1	-9	-10%	50µM*	-18%	16%	-18%
CSc1ccc(/C=N\Nc2nncn2N)cc1	-2	10%	3%	-4%	5.6µM*	-22%
O=C(CSc1nnc(-c2ccncc2)n1-c1ccc(F)cc1)NC(=O)NCc1ccco1	x	u	28µM*	u	20µM*	79µM*
COc1ccc(-c2nc3n(n2)C(c2ccc(OC)c(OC)c2)C(C(=O)Nc2cccnc2)=C(C)N3)cc1 (centres undefined)	x	x	1%	-8%[60.1 µM]	2%	50µM*
SMILES	PI5P4K alpha inh	WRN inhibitor	Pol beta inh	POLK inh	POLI inh	Pol eta inh
COc1cc(O)c2c(c1)oc(=O)c1c3cc(O)c(O)cc3oc21	x	x	x	0.75µM*	x	x
O=C(Cn1cc([N+](=O)[O-])ccc1=O)NC1CCCCC1	-1	-2%	x	-7%	-16%	4%
C=CCn1c(=O)[nH]c2nc3cc(N=CN(C)C)c(C)cc3nc2c1=O	3	6%	8%	0%	39%	-19%
CC(/C=N/n1c(-c2ccccc2)n[nH]c1=S)=C\c1ccco1	x	-14%[57.1 µM]	u	-5%	-14%	u
COc1cc(C(=O)Nc2ccc(C)c(S(=O)(=O)N(C)C)c2)ccc1OCC(=O)N1CCOCC1	-12	3%[11.6 µM]	x	-9%	50µM*	u
O=C(COc1ccc(Br)cc1)N/N=C1/SCC(=O)N1Cc1ccco1	-67*	u	-1%	0%	94%	-16%
C/C(=N\NC(=O)c1ccc(Cl)c(Cl)c1)c1ccc(Br)s1	-3	-31%[57.1 µM]	u	1%	24%	-3%
O=C(Nc1ccc2nsnc2c1)C1CC1	-12	-35%[57.1 µM]	-2%	-11%	22%	0%
COC(=O)C1=C(O)/C(=C\c2ccc(CNS(=O)(=O)c3ccccc3)o2)N=C1C	-4	u	-20%	28µM*	u	u
CCNc1ccc(Br)cc(C(=O)/C=C/c2ccc(Cl)cc2Cl)c1=O	u	u	13µM*	u	8.9µM*	14µM*
O=C1c2ccccc2C(=O)c2c([N+](=O)[O-])ccc(O)c21	u	u	u	-36%	50µM*	32µM*
[N-]=[N+]=Nc1ccc(C(=O)CSC[C@H](NC(=O)CC[C@H](N)C(=O)O)C(=O)NCC(=O)O)cc1	x	x	u	u	28µM*	u
COc1cc(/C=C2/SC(=S)N(CC3CCCO3)C2=O)ccc1O (centres undefined)	-6	79µM*	u	-21%	u	u
CN(C)c1ccc(NC(=O)Cn2c(SCc3ccc(F)cc3)nc3ccncc32)cc1	x	x	-1%	-20%	-9%	4%
COc1cc(/C=C2\SC(=S)N(CC(=O)O)C2=O)ccc1OC(=O)c1ccco1	-13	-22%	15%	-6%	218%	1%
Cc1ccc(NC(=O)C2CCN(c3nnc(C)c4c(C)n(-c5ccccc5)nc34)CC2)cc1Cl	x	x	-11%	4%	6%	-11%
COc1ccc2c(CC(=O)N3CCN(S(=O)(=O)c4cccs4)CC3)coc2c1	-9	2%	5%	-11%	19%	3%
CCCCC(CC)CN=C(N)NC(N)=NCCCCCCN=C(N)NC(N)=NCC(CC)CCCC (centres undefined)	-21	89µM*	x	u	u	89µM*
O=C(CSc1nnnn1C1CC1)N1CCN(c2ccc(O)cc2)CC1	-5	-2%[11.6 µM]	x	u	45µM*	u
Cc1cccc(CNC(=O)CN2C(=O)CCn3nc(-c4cn(C)c5ccccc45)cc32)c1	x	x	18µM*	-10%[60.1 µM]	u	-5%
CCN(CC)CCOC(=O)c1ccc(N/C=C(/C#N)c2nc(-c3ccc4c(c3)OCO4)cs2)cc1	-53*	-27%	u	1%	4%	-11%
Cc1ccc2c(Cl)cc(Cl)c(OCC(=O)NCc3ccco3)c2n1	x	x	13µM*	x	x	x
N#CCC(=O)Nc1ccc(C(=O)OCC(=O)NC(=O)Nc2ccc3c(c2)OCCO3)cc1	u	u	x	-16%	u	45µM*
